Assay results: PubChem BioAssay
The source made the active and inactive calls.

Experiments:
[1] = E. coli DRC41 culture turbidity changes, primary screen, E. coli filamentation inducer project, strain DRC41, OD650, 48 h (AID 1152);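 note: E. coli MC1000 strain DRC41 lacking acrAB efflux pump and sulA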; conditions: E. coli DRC41 (acrAB sulA), higher = more signal, called active from +8 up or from −8 down
[2] = small-molecule binders of probe aLefty1, primary screen, biochemical, small-molecule microarray, 635/667 nm fluorescence (AID 1153); conditions: higher = more signal;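 note: score merges spot fluorescence with signal-to-noise ratio from the scanned slide images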
[3] = PSAC antagonists in infected red cells, primary screen, cell-based, P. falciparum Indochina, OD700, 1 h (AID 1154); conditions: P. falciparum Indochina infected RBC osmotic lysis, higher = more signal, called active from +8 up or from −8 down
[4] = PSAC antagonists in infected red cells, primary screen, cell-based, P. falciparum Indochina, OD700, 2 h (AID 1155);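 note: lysis reports solute entry through the parasite surface anion channel PSAC; channel blockers reduce lysis of infected cells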; conditions: P. falciparum Indochina infected erythrocytes, osmotic lysis OD700; higher = more signal, called active from +8 up or from −8 down
[5] = osmotic lysis modulators in infected erythrocytes, primary screen, PSAC antagonist project, cell-based, P. falciparum Indochina, OD700, 3 h (AID 1156); conditions: higher = more signal, called active from +8 up or from −8 down
[6] = PSAC antagonists in infected red cells, primary screen, cell-based, P. falciparum Indochina, OD700, 18 h (AID 1157); conditions: P. falciparum Indochina infected erythrocytes, osmotic lysis OD700, 18 h; higher = more signal, called active from +8 up or from −8 down
[7] = modulators of S6 phosphorylation in cells, primary screen, cell-based, A549, cytoblot, luminescence, serum-stimulated (AID 1158); conditions: A549 phospho-S6 cytoblot, 5 h, higher = more signal;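 note: serum-stimulated A549 lung adenocarcinoma cells; signal is phosphorylated S6 detected by cytoblot immunostaining with HRP secondary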
[8] = target: NADPH oxidase 2 (Homo sapiens) (UniProt P04839); assay: NOX2-dependent H2O2 signal modulators, primary screen, NOX inhibitor project, cell-based, HEK293-NOX2, PMA-stimulated, Amplex Red fluorescence (AID 1159); conditions: 45 min, higher = more signal, called active from +8 up or from −8 down; note: test concentration not given here
[9] = target: NADPH oxidase 4 (Homo sapiens) (UniProt Q9NPH5); assay: NOX4-dependent H2O2 signal modulators, primary screen, NOX inhibitor project, cell-based, HEK293-NOX4, tetracycline-induced, Amplex Red fluorescence (AID 1160); conditions: 45 min, higher = more signal, called active from +8 up or from −8 down
[10] = target: NADPH oxidase 5 (Homo sapiens) (UniProt Q96PH1); assay: NOX5-dependent H2O2 signal modulators, primary screen, NOX inhibitor project, cell-based, HEK293-NOX5, Amplex Red fluorescence (AID 1161); conditions: HEK293-NOX5, ionomycin, 45 min, higher = more signal
Chain of NADPH oxidase 5 (Homo sapiens) (Q96PH1 whole entry, looked up): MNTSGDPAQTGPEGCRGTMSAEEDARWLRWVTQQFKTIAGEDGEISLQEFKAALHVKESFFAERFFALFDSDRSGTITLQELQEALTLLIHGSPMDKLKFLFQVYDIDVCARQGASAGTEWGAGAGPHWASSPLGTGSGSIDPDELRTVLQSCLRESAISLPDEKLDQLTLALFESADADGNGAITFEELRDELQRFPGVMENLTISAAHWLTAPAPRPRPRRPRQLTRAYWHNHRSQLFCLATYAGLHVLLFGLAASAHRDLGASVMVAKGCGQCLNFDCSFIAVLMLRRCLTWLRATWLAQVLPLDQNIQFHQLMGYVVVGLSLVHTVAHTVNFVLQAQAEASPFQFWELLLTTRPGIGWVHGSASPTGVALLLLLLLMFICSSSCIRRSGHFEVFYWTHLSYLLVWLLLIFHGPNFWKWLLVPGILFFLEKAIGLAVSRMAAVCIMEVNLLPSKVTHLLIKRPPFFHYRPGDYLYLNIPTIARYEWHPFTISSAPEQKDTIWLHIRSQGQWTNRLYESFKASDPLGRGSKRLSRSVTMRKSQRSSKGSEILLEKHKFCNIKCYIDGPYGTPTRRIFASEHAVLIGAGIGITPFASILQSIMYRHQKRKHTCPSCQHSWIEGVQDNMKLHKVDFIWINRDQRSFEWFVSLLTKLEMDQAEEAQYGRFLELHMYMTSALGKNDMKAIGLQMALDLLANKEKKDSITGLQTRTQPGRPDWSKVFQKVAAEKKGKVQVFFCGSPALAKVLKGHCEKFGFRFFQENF

Chain of NADPH oxidase 4 (Homo sapiens) (Q9NPH5 whole entry, looked up): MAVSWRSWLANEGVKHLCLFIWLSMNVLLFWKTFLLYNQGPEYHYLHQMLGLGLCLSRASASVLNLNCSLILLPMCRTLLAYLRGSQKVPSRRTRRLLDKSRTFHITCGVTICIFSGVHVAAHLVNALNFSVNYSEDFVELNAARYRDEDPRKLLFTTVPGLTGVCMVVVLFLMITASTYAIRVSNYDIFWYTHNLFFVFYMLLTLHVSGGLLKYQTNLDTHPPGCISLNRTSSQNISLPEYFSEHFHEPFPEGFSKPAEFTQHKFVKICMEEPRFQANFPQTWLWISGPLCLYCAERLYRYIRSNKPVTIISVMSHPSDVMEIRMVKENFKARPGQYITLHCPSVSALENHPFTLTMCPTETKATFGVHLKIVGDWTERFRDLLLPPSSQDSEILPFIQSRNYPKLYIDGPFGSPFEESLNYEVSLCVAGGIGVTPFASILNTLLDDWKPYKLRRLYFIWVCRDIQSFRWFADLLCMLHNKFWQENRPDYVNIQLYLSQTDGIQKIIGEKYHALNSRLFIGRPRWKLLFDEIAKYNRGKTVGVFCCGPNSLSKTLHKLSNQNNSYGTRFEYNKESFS
Chain of NADPH oxidase 2 (Homo sapiens) (P04839 whole entry, looked up): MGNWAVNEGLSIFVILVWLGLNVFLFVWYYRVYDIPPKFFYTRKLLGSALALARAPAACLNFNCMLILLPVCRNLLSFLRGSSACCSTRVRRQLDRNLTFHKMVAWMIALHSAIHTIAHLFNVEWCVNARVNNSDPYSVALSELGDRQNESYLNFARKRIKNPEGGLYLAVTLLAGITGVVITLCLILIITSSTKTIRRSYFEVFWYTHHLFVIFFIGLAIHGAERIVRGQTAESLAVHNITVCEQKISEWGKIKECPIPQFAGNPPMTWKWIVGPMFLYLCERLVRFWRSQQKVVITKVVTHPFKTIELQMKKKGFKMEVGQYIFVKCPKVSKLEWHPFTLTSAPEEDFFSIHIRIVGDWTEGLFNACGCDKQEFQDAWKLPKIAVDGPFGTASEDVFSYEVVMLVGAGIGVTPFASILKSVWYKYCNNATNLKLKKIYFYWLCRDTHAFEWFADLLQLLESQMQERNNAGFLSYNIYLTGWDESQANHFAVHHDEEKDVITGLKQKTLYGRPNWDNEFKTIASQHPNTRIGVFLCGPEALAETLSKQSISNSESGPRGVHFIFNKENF

SMILES	z-score [1]	composite z-score [2]	z-score [3]	z-score [4]	z-score [5]	z-score [6]	z-score [7]	z-score [8]	z-score [9]	z-score [10]
COc1ccc([Si](C)(C)[C@@H]2[C@@H](CCO)O[C@]3(C(=O)N(Cc4ccc(N5C(=O)c6ccccc6Oc6ccccc65)cc4)c4ccccc43)[C@H]2C)cc1	-0.572 (inactive)	0.0496	3.28 (inactive)	1.99 (inactive)	-1.14 (inactive)	1.26 (inactive)	0.0148	0.0702 (inactive)	1.63 (inactive)	2.29
C=C(CCCC)/C(=C/C[C@H](OC(=O)c1ccncc1)c1ccc(CO)o1)c1cc(C(=O)OC)ccc1OC	-0.432 (inactive)	0.178	4.31 (inactive)	0.756 (inactive)	2.04 (inactive)	0.332 (inactive)	-0.247	-0.582 (inactive)	-0.903 (inactive)	-1.57
CN(C)C(=O)[C@@]1(CCC(=O)OC(C)(C)C)COC(c2ccc(OCCCO)cc2)=N1	0.752 (inactive)	0.3	9.27 (active)	0.536 (inactive)	-0.674 (inactive)	0.198 (inactive)	-0.449	-0.0773 (inactive)	0.829 (inactive)	0.655
CCCC=C(CCC)[C@@H](NS(=O)(=O)c1ccccc1)c1ccc(C(F)(F)F)cc1	-1.51 (inactive)	0.775	4.38 (inactive)	1.07 (inactive)	0.482 (inactive)	0.983 (inactive)	-0.0787	-0.818 (inactive)	-1.19 (inactive)	2.67
O=C1O[C@@H](c2ccccc2)[C@@H](c2ccccc2)N2[C@@H](c3ccc(O)cc3)[C@]3(C(=O)Nc4ccc(C#CC5=CCCCC5)cc43)[C@@H](C(=O)Nc3nc4ccccc4s3)[C@H]12	0.542 (inactive)	1.53	0.0488 (inactive)	1.36 (inactive)	2.66 (inactive)	1.6 (inactive)	-0.227	1.35 (inactive)	0.617 (inactive)	-0.146
COCCCNC(=O)[C@]1(Cc2ccccc2CN=[N+]=[N-])N=C(c2ccc(OCCCO)cc2)O[C@@H]1c1ccccc1CN=[N+]=[N-]	-0.279 (inactive)	0.861	28.8 (active)	21.5 (active)	1.72 (inactive)	2.09 (inactive)	0.953	-0.983 (inactive)	-0.00869 (inactive)	-0.84
CCC[C@@H]1C[C@@]1(CCC)[C@@H](NC(=O)c1cccs1)c1ccc(Cl)cc1	-0.26 (inactive)	0.0319	-0.119 (inactive)	-0.639 (inactive)	0.307 (inactive)	0.0519 (inactive)	-0.392	-1.47 (inactive)	-0.556 (inactive)	0.684
C=CCOC(=O)[C@@H]1[C@H]2C(=O)O[C@H](c3ccccc3)[C@H](c3ccccc3)N2[C@H](c2ccc(OCCOC(=O)[C@H]3C[C@H]4C(=O)N[C@@H](Cc5ccccc5)C(=O)N4[C@H]3c3cccc(OCCO)c3)cc2)[C@@]12C(=O)Nc1ccc(I)cc12	-0.804 (inactive)	0.403	1.94 (inactive)	1.79 (inactive)	-1.66 (inactive)	0.619 (inactive)	0.652	2.21 (inactive)	0.45 (inactive)	1.98
C[N+](C)(C)CCCCNC(=O)[C@H]1C[C@H]2C(=O)NCC(=O)N2[C@H]1c1ccc(O)cc1	0.77 (inactive)	0.242	0.367 (inactive)	0.0681 (inactive)	-0.393 (inactive)	0.0564 (inactive)	-0.0248	-1.51 (inactive)	-0.769 (inactive)	0.226
NC(=O)NCC#Cc1ccc2c(c1)[C@]1(C(=O)N2)[C@H](c2ccc(OCCO)cc2)N2[C@H](c3ccccc3)[C@H](c3ccccc3)OC(=O)[C@H]2[C@@H]1C(=O)N1CCCCCCC1	-1.89 (inactive)	2.86	4.46 (inactive)	1.05 (inactive)	0.323 (inactive)	0.565 (inactive)	-0.0231	1.9 (inactive)	1.15 (inactive)	0.333
COc1ccc([Si](C)(C)[C@@H]2[C@@H](CCO)O[C@]3(C(=O)N(Cc4ccccc4)c4ccc(N5CCCCC5=O)cc43)[C@H]2C)cc1	2.13 (inactive)	0.0984	3.59 (inactive)	1.19 (inactive)	-0.121 (inactive)	0.231 (inactive)	0.863	-0.421 (inactive)	-0.278 (inactive)	1.37
CC(C)C(CO)N1C(=O)[C@@H]2[C@H]3C(=O)OCC=C[C@H]3OC23C=CCN(Cn2nnc4ccccc42)C(=O)[C@@H]13 (stereo not given in full)	0.197 (inactive)	-0.228	0.766 (inactive)	0.123 (inactive)	0.393 (inactive)	0.0882 (inactive)	0.234	0.699 (inactive)	0.247 (inactive)	0.94
COCCCNC(=O)[C@@]1(Cc2ccccc2N=[N+]=[N-])N=C(c2ccc(OCCCO)cc2)O[C@H]1c1ccccc1CN=[N+]=[N-]	0.871 (inactive)	0.152	24.8 (active)	8.62 (active)	2.41 (inactive)	0.74 (inactive)	2.17	-2.73 (inactive)	0.7 (inactive)	-1.16
COc1ccccc1CN1C(=O)c2ccccc2[C@@H](C(=O)NCC(C)C)[C@@H]1c1ccc(CO)cc1	1.08 (inactive)	-0.0061	1.12 (inactive)	0.157 (inactive)	1.23 (inactive)	0.206 (inactive)	-0.195	1.78 (inactive)	-0.496 (inactive)	1.67
NC(=O)NCC#Cc1ccc2c(c1)[C@]1(C(=O)N2)[C@H](c2ccc(O)cc2)N2[C@H](c3ccccc3)[C@H](c3ccccc3)OC(=O)[C@H]2[C@@H]1C(N)=O	0.373 (inactive)	-0.127	0.792 (inactive)	0.215 (inactive)	1.15 (inactive)	0.319 (inactive)	0.112	0.408 (inactive)	-0.571 (inactive)	-0.72
COc1ccc(C#Cc2ccc3c(c2)[C@]2(C(=O)N3)[C@H](C(N)=O)[C@H]3C(=O)O[C@H](c4ccccc4)[C@H](c4ccccc4)N3[C@@H]2c2ccc(O)cc2)cc1	-0.203 (inactive)	-0.131	3.46 (inactive)	1.63 (inactive)	0.0128 (inactive)	1.23 (inactive)	0.0535	0.945 (inactive)	0.346 (inactive)	-1.04
O=C1NC(=O)C2C1C=CC(C(O)CCc1ccccc1)N2Nc1ccccn1 (stereo not given)	0.0468 (inactive)	0.0844	-0.247 (inactive)	-0.752 (inactive)	-0.548 (inactive)	-1.97 (inactive)	1	-1.43 (inactive)	-3.34 (inactive)	-1.52
COc1ccc([Si](C)(C)[C@@H]2[C@@H](CC(=O)N(CCO)Cc3ccccc3)O[C@]3(C(=O)N(C)c4c(Br)cc(C)cc43)[C@H]2C)cc1	-1.98 (inactive)	-0.103	26.6 (active)	14.2 (active)	0.233 (inactive)	2.09 (inactive)	0.336	-1.91 (inactive)	-0.00605 (inactive)	-1.28
O=C(Nc1cc(Br)ccc1C(=O)NCc1cccc(O)c1)c1ccccc1	1.41 (inactive)	0.388	17.5 (active)	4.24 (inactive)	-0.222 (inactive)	2.17 (inactive)	-0.645	-1.57 (inactive)	-1.69 (inactive)	-1.3
C=C(CCCC)/C(=C/C[C@@H](OC(=O)c1ccncc1)c1ccccc1OCCO)c1cc(C(=O)OC)ccc1OC	0.504 (inactive)	0.282	28 (active)	17.5 (active)	3.94 (inactive)	2.07 (inactive)	0.761	1.08 (inactive)	-0.25 (inactive)	-1.62
COC(=O)C(CC#Cc1ccc2c(c1)[C@]1(C(=O)N2)[C@H](c2ccccc2OCCO)N2[C@H](c3ccccc3)[C@H](c3ccccc3)OC(=O)[C@H]2[C@@H]1C(=O)Nc1nc2ccccc2s1)C(=O)OC	-1.2 (inactive)	0.361	4.68 (inactive)	1.71 (inactive)	0.103 (inactive)	1.77 (inactive)	0.334	1.04 (inactive)	0.517 (inactive)	0.545
C[C@@H]1ON(c2ccccc2)[C@H](c2ccccc2)[C@H]1C(=O)N1C(=O)OC[C@H]1Cc1ccccc1	0.848 (inactive)	-0.294	1.66 (inactive)	0.282 (inactive)	-0.13 (inactive)	0.379 (inactive)	0.389	0.0547 (inactive)	-0.104 (inactive)	-1.37
[N-]=[N+]=NCc1ccccc1C[C@]1(C(=O)NCCN2CCOCC2)N=C(c2ccc(OCCCO)cc2)O[C@H]1c1ccccc1	0.158 (inactive)	0.428	12.7 (active)	1.83 (inactive)	1.14 (inactive)	1.11 (inactive)	0.378	-1.77 (inactive)	-0.0953 (inactive)	-1.19
C=CCC(OC(C)=O)[C@@H]1[C@@H](N(Cc2cccc3ccccc23)C(=O)Cc2ccc(F)cc2)c2cc(OCCCO)ccc2N1C(=O)Cc1ccc(OC)cc1 (stereo not given in full)	1.44 (inactive)	0.0789	0.922 (inactive)	-0.262 (inactive)	-0.0628 (inactive)	-0.545 (inactive)	1.36	-0.973 (inactive)	0.113 (inactive)	0.743
O=C1N(Cc2ccccc2)c2ccccc2[C@H]2OC(c3ccc(OCCCO)cc3)=N[C@@]12CCS(=O)(=O)c1ccccc1	-0.751 (inactive)	0.396	25.3 (active)	11.8 (active)	2.9 (inactive)	1.85 (inactive)	-0.0791	-0.596 (inactive)	-0.793 (inactive)	-1.21
